The numbers were not newly measured in PubChem BioAssay AID977611, which cites them from elsewhere.

The whole screen tested about 3,900 compounds, of which about 3,900 (100%) were called active. No cut-off is given here; in the data, nearly all actives have Kd up to about 4200 µM. The set was probably picked from earlier hits. The list shows a part of the results. Numbered stars: 1 amine (or outer) side, 2 acyl side, 3 side chain; on linkers, the order of the positions; unused ones are H or OH. Where a SMILES comes first, the peptide text is derived from it. Non-standard residues stand in square brackets, D forms with d. Square brackets hold non-standard residues; d marks the D form. Residues, ends and D or L forms follow the SMILES beside them. Peptide text beside a SMILES is read from it. X1 = O=C([C@H](Cc1ccc(O[P+](O)(O)O)cc1)N[*:1])[*:2]; Orn(CH(NH2)2) = NC(N)NCCC[C@H](N)C(=O)O

One may read the Kd as the constant that tells how readily two partners part at equilibrium.

A short description of the data set: PubChem AID 977611. The following applies: PDB protein-ligand complexes, literature Kd.

Regarding `CCOc1cc(C(=O)O)nc2c(NC(=O)c3cc(O)c4cccc(NC(=O)c5cc(O)c6cccc(NC(=O)c7cc(OCC(C)C)c8cccc(NC(=O)NCCCCOc9cccc(CNC(=O)c%10ccc(S(N)(=O)=O)cc%10)c9)c8n7)c6n5)c4n3)cccc12`, the dissociation constant (Kd) (protein: Human Carbonic Anhydrase II, PDB entry 4lp6) was 5.36 nM (active).

As to `OS(O)(O)OC1C(OS(O)(O)O)C(OS(O)(O)O)C(OS(O)(O)O)C(OS(O)(O)O)C1OS(O)(O)O` (stereo not given), the Kd (protein: HISTIDINE ACID PHOSPHATASE, PDB entry 4aro) was 160 nM (active).

`Cc1cc(OCCCS(C)(=O)=O)cc(C)c1-c1cccc(COc2ccc3c(c2)OC[C@H]3CC(=O)O)c1`: the Kd (protein: Free fatty acid receptor 1,Lysozyme hGPR40(L42A,F88A,G103A,Y202F mutant), PDB entry 4phu) was 12 nM (active). For the molecule `CN(C)CCCn1cc(C2C(=O)NC(=O)C2c2c[nH]c3ccccc23)c2ccccc21` (stereo not given), the dissociation constant (Kd) (protein: human PIM1 kinase domain, PDB entry 1xws) is 10 nM (active). Turning to `C[C@H]1O[C@@H](c2cccc(O)c2O)N[C@@H]1C(=O)NCCCN(CCCNC(=O)c1cccc(O)c1O)C(=O)[C@H]1N[C@H](c2cccc(O)c2O)O[C@@H]1C`, the Kd (protein: Ferric vibriobactin ABC transporter, periplasmic ferric vibriobactin-binding protein, PDB entry 3r5t) was 2.65 nM (active). On to `CN(C)C1=CCN(Cc2ccc(CCCCc3ccc(Cn4cnc5c(N)ncnc54)cc3)cc2)C=C1`, for which the dissociation constant Kd (protein: CHOLINE KINASE ALPHA, PDB entry 3zm9) was 38 nM (active). Take `CC[C@H](C)[C@H](NC(=O)[C@H](CC(=O)O)NC(=O)[C@H](CS)NC(=O)[C@H](CCC(N)=O)NC(=O)[C@@H](NC(=O)CNC(=O)[C@@H](NC(=O)[C@@H](NC(=O)[C@H](CO)NC(=O)[C@H](CO)NC(=O)[C@H](C)N)[C@@H](C)O)[C@@H](C)O)[C@@H](C)O)C(N)=O` (H-ASSTTGTQCDI-NH2): the Kd (protein: Dynein light chain 1, cytoplasmic LC8, PDB entry 4qh8) is 12800 nM (active). For Ac-SISYTDEIEEEDYD-OH, the equilibrium dissociation constant (Kd) (protein: Fibronectin, PDB entry 4pz5) is 121 nM (active).

On to `CC[C@H](C)[C@H](NC(=O)[C@H](CO)NC(=O)[C@H](CO)NC(=O)[C@H](CCC(N)=O)NC(=O)[C@@H](NC(=O)[C@H](CCC(N)=O)NC(=O)[C@H](CCCNC(N)N)NC(=O)[C@H](Cc1ccccc1)NC(=O)[C@@H](NC(=O)[C@@H](N)CCCNC(N)N)[C@@H](C)O)C(C)C)C(=O)N[C@@H](CO)C(=O)N[C@@H](CC(=O)O)C(=O)N[C@@H](Cc1ccccc1)C(=O)N[C@@H](Cc1ccc(O)cc1)C(=O)N[C@@H](CC(=O)O)C(=O)O` (H-[Orn(CH(NH2)2)]TF[Orn(CH(NH2)2)]QVQSSISDFYD-OH), for which, under “protein: Lipoprotein outS, PDB entry 4k0u”, the Kd was 55 nM (active). Regarding `CC[C@H](C)[C@H](NC(=O)[C@@H](NC(=O)[C@H](CC(C)C)NC(=O)[C@@H](N)CO)[C@@H](C)O)C(=O)N[C@@H](Cc1ccc(O[P+](O)(O)O)cc1)C(=O)N[C@@H](C)C(=O)N[C@@H](CCC(N)=O)C(=O)N[C@H](C(=O)N[C@@H](CCC(N)=O)C(=O)N[C@@H](CCCCN)C(=O)O)C(C)C` (H-SLTI[X1]AQVQK-OH), the Kd is 131 nM (active) (protein: EWS/FLI1 activated transcript 2(ETA-2), PDB entry 1i3z) and 120 nM (active) (protein: SAP, PDB entry 1d4w).

In the case of `CC[C@H](C)[C@H](NC(=O)[C@@H](NC(=O)[C@H](CC(C)C)NC(=O)[C@H](CO)NC(=O)[C@@H](N)CCCCN)[C@@H](C)O)C(=O)N[C@@H](Cc1ccc(O)cc1)C(=O)N[C@@H](C)C(=O)N[C@@H](CCC(N)=O)C(=O)N[C@H](C(=O)N[C@@H](CCC(N)=O)C(=O)N[C@@H](CCCCN)C(=O)O)C(C)C` (H-KSLTIYAQVQK-OH), the dissociation constant (Kd) (protein: SAP, PDB entry 1d4t) is 650 nM (active). `CC(C)C[C@H](NC(=O)[C@H](CC(C)C)NC(=O)[C@H](CC(N)=O)NC(=O)[C@@H](NC(=O)[C@H](C)NC(=O)[C@H](CCCCN)NC(=O)[C@H](CO)NC(=O)[C@H](CCCCN)NC(=O)[C@@H](NC(=O)[C@@H](N)CC(C)C)C(C)C)[C@@H](C)O)C(=O)N[C@H](C=O)Cc1ccc(O)cc1` (H-LVKSKATNLLY-aldehyde): the equilibrium dissociation constant (Kd) (protein: ATP-Dependent Clp Protease Adapter Protein ClpS, PDB entry 2w9r) was 4800 nM (active).

For the molecule H-YAESGIQTDL-OH, the Kd (protein: Dynein light chain 1, cytoplasmic, PDB entry 4ds1) is 17900 nM (active). For `CC[C@H](C)[C@H](NC(=O)[C@H](Cc1ccccc1)NC(=O)[C@@H](NC(=O)[C@H](CO)NC(=O)[C@H](CO)NC(=O)[C@H](C)NC(=O)[C@@H](NC(=O)[C@@H](N)CCCNC(N)N)C(C)C)C(C)C)C(=O)N[C@H](C(=O)O)[C@@H](C)O` (H-[Orn(CH(NH2)2)]VASSVFIT-OH), for the setting “protein: Filamin-A, PDB entry 2w0p”, the equilibrium dissociation constant (Kd) is 300 nM (active).

Take `C[C@H](N)C(=O)N[C@@H](Cc1c[nH]c2ccccc12)C(=O)N[C@@H](CC(N)=O)C(=O)N[C@@H](CO)C(=O)O` (H-AWNS-OH): where the note is “protein: mRNA-capping enzyme subunit alpha Pce1, PDB entry 4pz8”, the Kd is 1190 nM (active). On to `N[C@@H](CC(=O)O)C(=O)N[C@@H](Cc1c[nH]c2ccccc12)C(=O)N[C@@H](CCC(=O)O)C(=O)N[C@@H](Cc1ccccc1)C(=O)O` (H-DWEF-OH), for which the equilibrium dissociation constant (Kd) (protein: human protein 25? (MO25?), PDB entry 1upk) was 400 nM (active). Regarding H-GWNSFQSS-OH, the Kd (protein: GAE domain of ADP-ribosylation factor-binding protein GGA1(GGA1-GAE), PDB entry 2dwx) was 180000 nM (active). With `CSCC[C@H](NC(=O)[C@H](CCCN=C(N)N)NC(=O)[C@H](CCCN=C(N)N)NC(=O)[C@H](Cc1ccccc1)NC(=O)[C@H](CO[P+](O)(O)O)NC(=O)[C@H](CCC(N)=O)NC(=O)[C@H](CCCN=C(N)N)NC(=O)[C@H](CC(C)C)NC(=O)[C@H](CO)NC(=O)[C@H](CCCCN)NC(=O)[C@@H](N)CCCCN)C(=O)N[C@@H](C)C(=O)O`, where the note is “protein: Disks large homolog 4, Dlg GK, PDB entry 3wp1”, the dissociation constant Kd is 14100 nM (active).

Consider `CC(C)C[C@H](NC(=O)[C@H](CO)NC(=O)[C@H](CCCCN)NC(=O)[C@H](CCCCN)NC(=O)[C@H](CC(C)C)NC(=O)[C@H](CO[P+](O)(O)O)NC(=O)[C@H](CCCCN)NC(=O)[C@@H](NC(=O)[C@H](CCCN=C(N)N)NC(=O)[C@H](CO)NC(=O)[C@H](C)N)C(C)C)C(=O)N[C@@H](CCCN=C(N)N)C(=O)N[C@@H](CCC(N)=O)C(=O)N[C@@H](CO)C(=O)N[C@@H](Cc1ccccc1)C(=O)O`, for which, for the setting “protein: Disks large homolog 4, Dlg GK, PDB entry 3wp0”, the Kd is 10200 nM (active).
